High-throughput results deposited in PubChem BioAssay by several laboratories.
NCOA2 inhibitor: inhibits human steroid receptor coactivator 2; Q15596; HEK293 GAL4-SRC2 luciferase reporter, luminescence; inhibition, % at 9 µM; 370,000 compounds, 0.17% hits; AID 651957;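 active = inhibition above the mean inhibition of all tested compounds plus 3 SD, set per campaign, cut at about 52% in these data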;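 note: 0% = DMSO treated cells and 100% = cells given Gossypol at 36 µM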
Efflux pump inh: inhibitors of Candida antifungal efflux pumps expressed in yeast. S. cerevisiae Candida pump triplex, Nile Red efflux. inhibition, % at 10 µM. 330,000 compounds, 0.44% hits;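 active = plate passing quality check with inhibition over a set limit, or well fluorescence over plate mean plus 4 SD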;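 note: Nile Red retained in pooled yeast measured as flow cytometry median fluorescence; 0% = buffer negative control and 100% = Enniatin B positive control; higher means more Nile Red kept so more efflux inhibition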
NCOA1 inh: inhibits human SRC1 coactivator; Q15788; HEK293 GAL4-SRC1 luciferase reporter, luminescence; inhibition, % at 3.6 µM; 360,000 compounds, 0.12% hits; AID 588354;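 active = inhibition above the campaign mean plus 3 SD, with each screening campaign given its own cutoff, cut at about 60% in these data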;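 note: 0% = DMSO treated cells and 100% = gossypol at 36 µM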
LRH-1 inv ag: suppresses constitutive activity of human LRH-1; O00482; HEK293T StAR-luciferase reporter, LRH-1 transfected, 24 h; inhibition, % at 3.6 µM; 360,000 compounds, 0.13% hits; AID 602396;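 active = inhibition above the mean inhibition of all tested compounds plus 3 SD, cut at about 73% in these data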;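 note: 0% = DMSO wells and 100% = reporter-only cells lacking LRH-1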
Target sequence (O00482 whole entry, looked up): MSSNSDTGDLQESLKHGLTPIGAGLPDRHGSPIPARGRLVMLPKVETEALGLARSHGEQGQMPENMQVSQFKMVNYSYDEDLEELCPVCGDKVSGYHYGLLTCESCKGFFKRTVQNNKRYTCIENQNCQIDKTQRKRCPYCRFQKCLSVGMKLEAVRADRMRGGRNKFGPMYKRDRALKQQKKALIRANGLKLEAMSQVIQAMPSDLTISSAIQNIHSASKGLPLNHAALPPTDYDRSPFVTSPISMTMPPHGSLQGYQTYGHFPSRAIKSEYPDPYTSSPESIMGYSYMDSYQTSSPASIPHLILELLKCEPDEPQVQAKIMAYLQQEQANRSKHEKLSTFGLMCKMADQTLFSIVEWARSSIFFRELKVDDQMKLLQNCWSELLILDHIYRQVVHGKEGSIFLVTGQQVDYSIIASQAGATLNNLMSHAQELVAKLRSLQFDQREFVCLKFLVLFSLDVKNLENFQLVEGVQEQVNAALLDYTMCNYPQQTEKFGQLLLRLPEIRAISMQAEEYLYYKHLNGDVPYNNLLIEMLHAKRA
NCOA3 inh: inhibits human SRC3 coactivator | Q9Y6Q9 | HEK293 GAL4-SRC3 luciferase reporter, luminescence | inhibition, % at 3.6 µM | 360,000 compounds, 0.17% hits | AID 588352;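 active = inhibition above a per-campaign cutoff, the mean of all compounds plus 3 SD, cut at about 60% in these data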;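 note: 0% = DMSO-treated cells and 100% = gossypol-treated cells at 36 µM; higher means less SRC3-driven luciferase light from the GAL4 reporter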
NR2F2 inh: blocks human COUP-TFII nuclear receptor. inhibition, % at 8.6 µM. P24468. HEK293T NGFI-A luciferase reporter, luminescence. 370,000 compounds, 0.7% hits;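 active = inhibition above a per-plate cutoff, mean inhibition of test wells between control levels plus 3 SD, cut at about 38% in these data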;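 note: cells cotransfected with COUP-TFII expression vector driving the NGFI-A reporter; 0% = median of COUP-TF2 test wells and 100% = reporter-only cells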
VP16 Luc counter: VP16 inhibition counter-screen for COUP-TFII; 2,500 compounds, 25% hits; shares compounds with NR2F2 inh; HEK293 Gal4-VP16 luciferase reporter, luminescence; AID 687007; inhibition, % at 8.5 µM; in the data active = inhibition above about 13%
COUP-TFII conf: COUP-TFII (NR2F2) inhibition, confirmation assay. HEK293 NGFI-A luciferase reporter, luminescence. inhibition, % at 8.5 µM. 2,500 compounds, 45% hits. shares compounds with NR2F2 inh;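 active = mean inhibition over three repeats above a set limit taken from the earlier primary screen, cut at about 38% in these data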;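 note: 100% = cells given the luciferase reporter alone without the COUP-TF2 vector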
The depositor's hits bear a star. An excerpt weighted towards active compounds, which were near 1.2% of everything screened.

Screening Cc1cc(N2CCN(S(=O)(=O)c3ccc(Cl)cc3)CC2)c2ccccc2n1 returned NCOA2 inhibitor 16.8, Efflux pump inh 0.1, NCOA1 inh -4.3, LRH-1 inv ag -2.5, NCOA3 inh 10.7, NR2F2 inh 40.9*, VP16 Luc counter -1.3 and COUP-TFII conf 13.7.
O=C1/C(=C\c2cccc(O)c2O)SC(=S)N1Cc1ccccc1 was read as NCOA2 inhibitor -12.0, Efflux pump inh -0.1, NCOA1 inh -12.5, LRH-1 inv ag 9.9, NCOA3 inh -11.2 and NR2F2 inh 14.6.
Screening Cc1noc(C)c1COC(=O)c1cccc(S(=O)(=O)N2CCCCCC2)c1 returned NCOA2 inhibitor 40.2, Efflux pump inh 0.1, NCOA1 inh 9.1, LRH-1 inv ag 10.9, NCOA3 inh 36.8, NR2F2 inh 59.5*, VP16 Luc counter 4.1 and COUP-TFII conf 35.7.
O=C(Cn1nc(-c2ccc(F)cc2)ccc1=O)Nc1ccc2c(c1)OCCO2 was read as NCOA2 inhibitor 4.8, Efflux pump inh 0.0, NCOA1 inh 14.0, LRH-1 inv ag 5.3, NCOA3 inh -11.5 and NR2F2 inh -16.1.
Nc1nc(NCc2ccco2)nc(N2CCCCCC2)c1[N+](=O)[O-] was read as NCOA2 inhibitor 19.8, Efflux pump inh 0.6, NCOA1 inh -8.5, LRH-1 inv ag -5.3, NCOA3 inh 38.0, NR2F2 inh 47.7*, VP16 Luc counter 1.7 and COUP-TFII conf 23.2.
For CC(C)(C)c1ccc(Oc2ccc(N)cn2)cc1 the results were NCOA2 inhibitor 85.8*, Efflux pump inh 0.3, NCOA1 inh 26.7, LRH-1 inv ag 15.6, NCOA3 inh 52.9, NR2F2 inh 77.9*, VP16 Luc counter 75.9* and COUP-TFII conf 66.8*.
Screening Cc1nc(-c2cccc(NC(=O)c3ccco3)c2)cs1 returned NCOA2 inhibitor -17.8, Efflux pump inh 0.0, NCOA1 inh -23.1, LRH-1 inv ag -34.5, NCOA3 inh 6.3 and NR2F2 inh 8.8.
Cc1cc2nc(C)n(CCCNC(=O)Nc3cccc4ccccc34)c2cc1C was read as NCOA2 inhibitor 10.2, Efflux pump inh 0.3, NCOA1 inh -6.5, LRH-1 inv ag 10.8, NCOA3 inh 15.2, NR2F2 inh 37.7*, VP16 Luc counter -1.9 and COUP-TFII conf 18.5.
C=C1CC2(OC1=O)c1ccccc1CCc1ccccc12 was read as NCOA2 inhibitor 46.3, NCOA1 inh -60.7, LRH-1 inv ag 24.7, NCOA3 inh 19.9, NR2F2 inh 39.5*, VP16 Luc counter 16.9* and COUP-TFII conf 28.8.
`COc1ccc(CCNC(=S)N2CCC(C(=O)c3ccc(F)cc3)CC2)cc1OC` gave NCOA2 inhibitor 36.6, Efflux pump inh 0.0, NCOA1 inh -19.7, LRH-1 inv ag 17.3, NCOA3 inh 26.7, NR2F2 inh 43.2*, VP16 Luc counter 5.2 and COUP-TFII conf 27.4.
Cc1nc2ccccc2n1Cc1ccc(Br)cc1 was read as NCOA2 inhibitor 28.0, Efflux pump inh -0.2, NCOA1 inh 4.6, LRH-1 inv ag 38.0, NCOA3 inh 17.7, NR2F2 inh 57.6*, VP16 Luc counter -11.8 and COUP-TFII conf 49.9*.
CCC(=O)Nc1ccc(Oc2ccc3c(c2)C(=O)NC3=O)cc1 was read as NCOA2 inhibitor -2.0, Efflux pump inh 0.0, NCOA1 inh -7.8, LRH-1 inv ag 8.7, NCOA3 inh -2.3 and NR2F2 inh -7.3.
Screening Cc1ccccc1CCNC(=O)C1CCN(S(=O)(=O)c2ccc(-n3cnnn3)cc2)CC1 returned NCOA2 inhibitor -9.7, NCOA1 inh -12.6, LRH-1 inv ag -3.1, NCOA3 inh 0.1 and NR2F2 inh 23.1.
